ZTA DNA inh = ZTA (EBV) inhibition in EBNA-1 counter-screen. P03206. ZTA-DNA binding, fluorescence polarization. inhibition, % at 11 µM. 320,000 compounds, 0.15% hits. AID 2234; in the data active means inhibition above about 33%
Target sequence (P03206 whole entry, looked up): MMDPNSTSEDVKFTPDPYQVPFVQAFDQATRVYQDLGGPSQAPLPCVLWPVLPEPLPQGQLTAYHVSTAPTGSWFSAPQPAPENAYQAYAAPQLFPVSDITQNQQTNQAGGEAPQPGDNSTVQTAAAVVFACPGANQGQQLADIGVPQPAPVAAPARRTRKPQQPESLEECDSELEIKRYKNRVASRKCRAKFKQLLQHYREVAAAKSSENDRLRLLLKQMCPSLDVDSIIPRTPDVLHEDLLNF
GRIN3A LBD mod = binders of NR3A ligand-binding domain, primary screen, biophysical, differential scanning fluorimetry, uHTS. NR3A LBD differential scanning fluorimetry, Tm shift; 0% = protein alone, 100% = glycine-bound protein. 340,000 compounds, 2.5% hits. Tm shift relative to glycine control, % at 25 µM. AID 1259313, 2017;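 active means melting temperature shift of at least 10% of the positive control shift, at one fixed dose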
TPT1 inh = Candida albicans TPT1 enzyme inhibitors, primary screen, biochemical, fluorescence polarization; inhibition, % at 5 µM; recombinant caTPT1, FP RNA substrate dephosphorylation; 300,000 compounds, 0.81% hits;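 active means inhibition above the mean of all tested compounds plus 3 SD, set per screening campaign, cut at about 24% in these data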;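 further: plate controls were DMSO alone for no effect and ferristatin control at 100 nM for full effect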
Rpn11 block = Rpn11 (PSMD14) deubiquitinase inhibitors, primary screen, biochemical, fluorescence polarization, uHTS. inhibition, % at 20 µM. 360,000 compounds, 0.59% hits. human 26S proteasome, Ub4-pepOG fluorescence polarization; 20S core pre-blocked with epoxomicin;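 active means inhibition at 20 µM, scaled to each plate's controls, above about 33%, limit read from the data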
Target sequence (O00487 whole entry, looked up): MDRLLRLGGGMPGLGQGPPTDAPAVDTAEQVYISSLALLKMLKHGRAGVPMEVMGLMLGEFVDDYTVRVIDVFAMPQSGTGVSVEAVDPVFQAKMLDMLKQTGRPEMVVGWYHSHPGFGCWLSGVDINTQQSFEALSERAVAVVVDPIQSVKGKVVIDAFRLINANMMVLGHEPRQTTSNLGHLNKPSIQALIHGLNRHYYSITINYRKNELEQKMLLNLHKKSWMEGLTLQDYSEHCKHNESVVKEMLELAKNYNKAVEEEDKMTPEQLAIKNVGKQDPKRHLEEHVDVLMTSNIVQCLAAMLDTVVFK
dFosB act-1 = activators of delta FosB homodimer, primary screen, biochemical, fluorescence polarization, TAMRA-CDK5 oligo, single point; purified delta FosB; percent of positive-control signal above neutral wells; 340,000 compounds, 0.99% hits; AID 493131, 2011; activation, % at 25 µM; Protein FosB (Mus musculus), P13346;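 active means mean activation above about 17%, with every replicate also reaching it, limit read from the data, passing the limit was not always enough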
EBNA-1 inhibitor = EBNA-1 DNA-binding inhibitors, primary screen, biochemical, fluorescence polarization | AID 1950, 2009 | inhibition, % at 14.8 µM | 300,000 compounds, 0.34% hits; in the data active means inhibition above about 28%
dFosB act-2 = activators of mouse delta FosB DNA binding, confirmation, biochemical, fluorescence polarization, TAMRA-CDK5 oligo, cherry-picked samples. 2,400 tested, under 10 active. AID 588690, 2011. purified delta FosB; normalised: neutral wells 0, positive control 100. shares compounds with dFosB act-1. activation, % at 24.9 µM;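 active means highest replicate activation at or above 34% and every replicate reaching that threshold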;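 further: higher polarization means more probe DNA bound by delta FosB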
* marks the source's active call; other numbers are inactive results; ? = inconclusive; / = no result given. In the library only some 4.5% were active in any assay of this set; here they are far more common.

SMILES	ZTA DNA inh	GRIN3A LBD mod	TPT1 inh	Rpn11 block	dFosB act-1	EBNA-1 inhibitor	dFosB act-2
CN(C)C=NC(=O)c1ccc(N2CCN(c3ncc(C(F)(F)F)cc3Cl)CC2)cc1	12	0	-3	3	4	13	/
O=C(Oc1ccc(/C=N/NC(=O)c2ccccn2)cc1)c1cccc(Br)c1	/	-7	/	-12	19*	/	4
COc1cccc(-n2c([S-])c(C(=O)Nc3ccc(S(=O)(=O)N4CCOCC4)cc3)[n+]3cc(C(N)=O)ccc23)c1	16	1	-3	1	4	19	/
O=S(=O)(Nc1ccc2c(c1)nc1n2CCN(Cc2ccccc2)C1)c1ccc(Cl)cc1	-18	0	5	14	23*	5	-9
COc1ccc(OC)c(-c2csc(NC(=O)Cc3cccs3)n2)c1	-8	-4	2	-2	-13	-12	/
Nc1nc(N)c2nc(-c3ccccc3)c(N)nc2n1	-11	2	-3	4	19*	-1	0
O=C(CCCCn1c(=S)[nH]c2ccsc2c1=O)NCc1ccc2c(c1)OCO2	15	-11	1	8	125*	-9	1
O=C1c2ccccc2NC(c2ccccc2)N1Cc1ccccc1 (stereo unspecified)	-20	0	-2	3	-3	-2	/
Cc1ccccc1NC(=O)Cc1nc(-c2ccc3ccccc3c2)cs1	-6	1	5	12	-6	0	/
COCCN1CCN(C(=O)c2ccc3c(c2)S(=O)(=O)c2ccccc2C3=O)CC1	23	-1	2	/	/	10	/
O=[N+]([O-])c1ccc(Nc2nc(NC3CCCCC3)nc(N3CCCC3)n2)cc1	-8	-22	1	11	48*	10	3
Cc1ccc(SCC(=O)OCC(=O)NCCc2ccc(S(N)(=O)=O)cc2)c(C)c1	/	1	/	-3	-6	/	/
Cc1ccc(C(=O)NCCc2nnc3ccc(NCc4ccc5c(c4)OCO5)nn23)cc1	0	1	1	-3	51*	2	-2
O=C(COC(=O)c1cc([N+](=O)[O-])ccc1NCc1ccccc1Cl)NCC(F)(F)F	7	-4	0	-5	53*	1	5
COc1cc2c3nnc(-c4ccccc4)c-3cn(Cc3ccc(F)cc3)c2cc1OC	-17	-4	9	3	22*	-20	1
CCc1ccc(NC(=O)C(NS(=O)(=O)c2ccc3c(c2)CCN3C(C)=O)C(C)C)cc1 (stereo unspecified)	-28	-2	-2	2	37*	-3	4
CC(=O)c1ccc(OCC(O)CN2CCN(CCN3C(=O)c4cccc5cccc(c45)C3=O)CC2)cc1 (stereo unspecified)	13	-2	-3	-21	38*	6	-5
CCOC(=O)c1ccc(NC(=O)CSc2nc(N3CCOCC3)nc(N3CCOCC3)n2)cc1	8	1	-4	-16	24*	3	2
CCCCn1c(SCC(=O)Nc2nnc(C)s2)nnc1-c1ccncc1	0	-1	1	5	-11	7	/
O=C(CC[C@H]1O[C@@H](n2ccc(=O)[nH]c2=O)[C@H](O)[C@@H]1O)N[C@H](Cc1ccccc1)C(=O)NCCCc1ccccc1	/	/	/	6	/	/	/
O=C(Cn1cnc2c(nnn2Cc2ccccc2)c1=O)Nc1ccc2c(c1)OCCO2	-5	3	1	3	30*	12	0
CC(C)c1cc(C(=O)OCC(=O)N2CCN(C(=O)c3ccco3)CC2)c(O)c(C(C)C)c1	16	9	-2	-2	-14	-3	/
O=C(NCc1nc(-c2ccc(C(F)(F)F)cc2)no1)Nc1ccc(OC(F)(F)F)cc1	10	36*	1	-2	24*	-1	3
CCOC(=O)c1cc2c(ccc3nc(C)c(C)c32)[nH]c1C	-1	0	-8	-5	-13	5	/
Cc1ccc(N(CCC#N)C(=O)CSc2nnc3ccccn23)cc1	0	-2	/	-1	1	/	/
SMILES	ZTA DNA inh	GRIN3A LBD mod	TPT1 inh	Rpn11 block	dFosB act-1	EBNA-1 inhibitor	dFosB act-2
O=c1[nH]c2cc3c(cc2cc1C(c1nnnn1Cc1ccccc1)N1CCCCCC1)OCCO3 (stereo unspecified)	4	0	13	11	28*	1	8
CCOc1ccc(OCC)c(NC(=O)c2nnn(CC(=O)Nc3cc(C)cc(C)c3)c2N)c1	-7	16*	1	5	61*	-5	8
O=C(Nc1ccc2c(c1)CCC2)c1cccc(OC(F)F)c1	-1	7	-3	-1	/	-11	/
C=CC(=O)Nc1cccc(CN2C(=O)N(c3cc(OC)cc(OC)c3)Cc3cnc(NCCCCN(CC)CC)nc32)c1	/	-2	/	22	36*	/	?
Cc1cc(NC(=O)CSc2nnc(NCc3ccccc3)s2)no1	0	1	2	11	22*	16	0
COc1ccc(-c2cnnc(N/N=C/c3ccc(O)cc3)n2)cc1	12	-9	-2	5	-15	0	/
CCOc1ccccc1NC(=O)c1cc(C(=O)c2cc(Br)ccc2O)coc1=N	4	25*	0	16	33*	-13	4
O=C(C[C@H]1C/C=C\CC[C@H](Cc2ccc(F)cc2)C(=O)O[C@H](c2ccccc2)CNC1=O)N[C@H](CO)Cc1ccccc1	/	-6	/	-1	48*	/	0
Cc1ccc(C(=O)NC(=S)Nc2ccc3[nH]c(=O)[nH]c3c2)c(C)c1	4	-3	-1	-1	28*	12	7
N#Cc1c(SCC(=O)Nc2ccccc2)nsc1SCC(=O)Nc1ccccc1	10	15*	-1	1	25*	7	0
CCOc1c(Nc2ccccc2O)c(=O)c1=O	1	3	-1	-9	7	-5	/
O=C(/C=C/c1ccccc1)Nc1nc(-c2ccncc2)cs1	7	-7	1	0	17*	25	-9
CCc1nc2ccccc2c(C(=O)Nc2cccc(C)c2)c1C	-5	-1	0	-5	5	-4	/
